Of roughly 8,800 targets only a part is listed; those with a hit were picked by preference. About 0.5% of all pairs of compound and target were hits. Values without a mark were called inactive.
What was measured:
Experiment in all cases: log2 fold change, soluble protein after heating vs DMSO (PISA); higher = thermal stabilisation; K562 lysate, 10 uM; active = over 0.2 and 3.5 SD of the protein, either way, in both replicates (recomputed)
[1] = compound: C#Cc1cccc(Nc2ncnc3cc(OCCOC)c(OCCOC)cc23)c1 [erlotinib]
Procedure, shortened: (§1)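 K562 pellets were dounce-homogenised in PBS pH 7.4 containing 1 mM MgCl2, and the crude extract, at 1 mg/mL protein, was exposed to 10 μM compound for 30 min. Aliquots were heated for 3 min across 48°C-58°C, pooled, brought to 0.5% NP-40 at 4°C and spun at 21,000xg for 90 min, with the supernatant taken as soluble protein. TMTpro 16plex LC-MS/MS with equalised channel sums quantified that protein. Values are log-two fold changes in thermal stability relative to solvent controls, taken from duplicates.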

[2] = compound: C/C(=N\NC(=O)C1=CC(=CC=C1)S(=O)(=O)N2CCOCC2)/C3=C(C=CC(=C3)Cl)O
Procedure, shortened: as §1

[3] = compound: C1=CC(=CC=C1C2=NC3=C(N2)C=C(C=C3)C(=O)N)OC4=CC=C(C=C4)Cl
Procedure, shortened: as §1

[4] = compound: C1=CC2=C(C=CC(=C2)/C=C\3/C(=O)NC(=NCC4=CC=CS4)S3)N=C1
Procedure, shortened: as §1

[5] = compound: C1=CC2=NC=CN=C2C=C1/C=C/3\C(=O)NC(=O)S3
Procedure, shortened: as §1

[6] = compound: C1=CC=C(C=C1)C2=NC(=C(N2)C3=CC=NC=C3)C4=CC(=C(C=C4)Cl)O
Procedure, shortened: as §1

[7] = compound: C1=CC=C2C(=C1)C3=NNC4=CC=CC(=C43)C2=O
Procedure, shortened: as §1

[8] = compound: C1CCN(C1)C(=O)NC2=CC=CC(=C2)NC3=NC=C(C(=N3)NCCC4=CN=CN4)Br
Procedure, shortened: as §1

[9] = compound: C1CN(CCC1(CC2=CC=C(C=C2)Cl)N)C3=NC=NC4=C3C=CN4
Procedure, shortened: as §1

[10] = compound: C1COCCN1CCN2C3=CC=CC=C3N=C2NC(=O)C4=CC(=CC=C4)[N+](=O)[O-] [IRAK-1-4 Inhibitor I]
Procedure, shortened: as §1

Sequence of UniProt Q5VTE0 (Q5VTE0 whole entry, looked up): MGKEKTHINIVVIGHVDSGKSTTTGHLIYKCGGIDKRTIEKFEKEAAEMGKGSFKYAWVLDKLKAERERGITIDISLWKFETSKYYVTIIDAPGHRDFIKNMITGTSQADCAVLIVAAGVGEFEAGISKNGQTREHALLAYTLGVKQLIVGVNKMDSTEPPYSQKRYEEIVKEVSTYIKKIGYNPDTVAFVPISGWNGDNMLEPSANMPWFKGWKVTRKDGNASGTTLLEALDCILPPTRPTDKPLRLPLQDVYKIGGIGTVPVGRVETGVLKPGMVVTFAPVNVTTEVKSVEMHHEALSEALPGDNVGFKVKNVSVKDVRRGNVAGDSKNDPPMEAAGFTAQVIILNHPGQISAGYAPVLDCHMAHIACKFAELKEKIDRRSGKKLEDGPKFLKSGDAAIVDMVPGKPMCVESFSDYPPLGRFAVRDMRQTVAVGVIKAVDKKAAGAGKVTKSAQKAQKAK
Sequence of UniProt Q9UPW0 (Q9UPW0 whole entry, looked up): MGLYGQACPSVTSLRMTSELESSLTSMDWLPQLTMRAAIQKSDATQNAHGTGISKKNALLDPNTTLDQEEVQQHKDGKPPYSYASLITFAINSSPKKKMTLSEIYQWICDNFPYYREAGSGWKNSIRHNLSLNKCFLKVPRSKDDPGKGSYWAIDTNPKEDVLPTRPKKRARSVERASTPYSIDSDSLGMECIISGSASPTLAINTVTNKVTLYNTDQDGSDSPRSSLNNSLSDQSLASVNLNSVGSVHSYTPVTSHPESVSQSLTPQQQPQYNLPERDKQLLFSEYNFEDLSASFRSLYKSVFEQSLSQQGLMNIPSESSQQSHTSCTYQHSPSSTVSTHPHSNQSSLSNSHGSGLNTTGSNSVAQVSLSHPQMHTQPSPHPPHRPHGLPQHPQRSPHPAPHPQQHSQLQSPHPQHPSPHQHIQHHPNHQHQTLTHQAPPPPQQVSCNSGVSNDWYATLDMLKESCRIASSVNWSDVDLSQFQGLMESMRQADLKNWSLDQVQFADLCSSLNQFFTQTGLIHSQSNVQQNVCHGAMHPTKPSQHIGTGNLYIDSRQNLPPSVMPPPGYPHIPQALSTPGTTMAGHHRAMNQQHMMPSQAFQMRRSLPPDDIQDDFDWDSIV
Sequence of UniProt Q13409 (Q13409 whole entry, looked up): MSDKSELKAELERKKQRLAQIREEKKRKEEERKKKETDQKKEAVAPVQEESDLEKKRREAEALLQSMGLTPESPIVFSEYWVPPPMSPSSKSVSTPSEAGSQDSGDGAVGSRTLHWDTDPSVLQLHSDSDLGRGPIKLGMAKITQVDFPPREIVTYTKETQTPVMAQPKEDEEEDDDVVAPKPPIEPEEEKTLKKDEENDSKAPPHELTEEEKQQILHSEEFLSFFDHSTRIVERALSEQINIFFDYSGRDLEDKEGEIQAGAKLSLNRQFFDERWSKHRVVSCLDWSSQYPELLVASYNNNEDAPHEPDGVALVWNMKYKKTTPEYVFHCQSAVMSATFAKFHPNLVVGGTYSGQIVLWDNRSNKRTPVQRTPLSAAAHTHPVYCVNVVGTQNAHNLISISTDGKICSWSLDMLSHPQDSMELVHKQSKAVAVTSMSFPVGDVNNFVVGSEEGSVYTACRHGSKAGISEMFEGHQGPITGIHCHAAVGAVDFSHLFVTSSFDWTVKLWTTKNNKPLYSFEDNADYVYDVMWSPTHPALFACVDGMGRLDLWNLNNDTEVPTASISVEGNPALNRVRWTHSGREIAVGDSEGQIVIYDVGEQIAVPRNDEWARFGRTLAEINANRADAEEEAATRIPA
Sequence of UniProt P06733 (P06733 whole entry, looked up): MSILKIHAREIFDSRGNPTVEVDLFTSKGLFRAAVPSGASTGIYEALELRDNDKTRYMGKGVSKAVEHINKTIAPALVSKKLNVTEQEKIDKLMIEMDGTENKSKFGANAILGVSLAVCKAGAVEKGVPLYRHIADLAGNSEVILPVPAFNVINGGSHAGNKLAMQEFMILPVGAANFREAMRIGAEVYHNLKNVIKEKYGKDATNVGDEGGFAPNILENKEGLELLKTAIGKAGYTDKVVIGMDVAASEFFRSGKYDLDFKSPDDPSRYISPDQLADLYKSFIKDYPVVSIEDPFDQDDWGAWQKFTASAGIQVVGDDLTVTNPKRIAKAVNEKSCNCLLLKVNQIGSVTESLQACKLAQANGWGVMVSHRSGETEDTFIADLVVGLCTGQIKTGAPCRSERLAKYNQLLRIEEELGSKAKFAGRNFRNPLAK
Sequence of UniProt P51570 (P51570 whole entry, looked up): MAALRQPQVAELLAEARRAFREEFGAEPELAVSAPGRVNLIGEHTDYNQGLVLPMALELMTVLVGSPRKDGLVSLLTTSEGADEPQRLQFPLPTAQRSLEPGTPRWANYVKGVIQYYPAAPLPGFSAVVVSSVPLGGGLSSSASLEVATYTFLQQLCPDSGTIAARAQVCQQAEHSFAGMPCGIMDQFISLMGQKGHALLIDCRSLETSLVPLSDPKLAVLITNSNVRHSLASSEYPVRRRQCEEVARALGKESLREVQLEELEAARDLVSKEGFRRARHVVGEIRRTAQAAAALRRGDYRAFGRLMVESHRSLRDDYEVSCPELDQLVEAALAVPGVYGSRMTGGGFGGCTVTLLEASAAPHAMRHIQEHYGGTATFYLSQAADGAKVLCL
Sequence of UniProt A6NHQ2 (A6NHQ2 whole entry, looked up): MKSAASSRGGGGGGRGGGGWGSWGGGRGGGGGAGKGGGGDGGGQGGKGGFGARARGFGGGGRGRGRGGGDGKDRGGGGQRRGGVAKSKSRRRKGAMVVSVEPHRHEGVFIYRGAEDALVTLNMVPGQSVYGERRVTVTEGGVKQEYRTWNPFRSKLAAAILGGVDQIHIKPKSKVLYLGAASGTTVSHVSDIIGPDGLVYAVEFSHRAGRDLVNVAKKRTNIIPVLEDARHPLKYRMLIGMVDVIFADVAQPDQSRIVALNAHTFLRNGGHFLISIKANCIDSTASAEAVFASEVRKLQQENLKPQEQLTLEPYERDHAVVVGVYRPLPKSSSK
Sequence of UniProt P0C2W1 (P0C2W1 whole entry, looked up): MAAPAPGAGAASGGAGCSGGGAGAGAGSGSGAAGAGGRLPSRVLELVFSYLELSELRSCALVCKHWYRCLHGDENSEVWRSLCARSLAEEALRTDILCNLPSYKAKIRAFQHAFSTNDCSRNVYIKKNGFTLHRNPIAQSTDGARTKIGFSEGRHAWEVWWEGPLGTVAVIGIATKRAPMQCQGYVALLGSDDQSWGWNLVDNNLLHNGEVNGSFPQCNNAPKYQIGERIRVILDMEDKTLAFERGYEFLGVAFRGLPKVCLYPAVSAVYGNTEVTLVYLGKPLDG
Sequence of UniProt O14526 (O14526 whole entry, looked up): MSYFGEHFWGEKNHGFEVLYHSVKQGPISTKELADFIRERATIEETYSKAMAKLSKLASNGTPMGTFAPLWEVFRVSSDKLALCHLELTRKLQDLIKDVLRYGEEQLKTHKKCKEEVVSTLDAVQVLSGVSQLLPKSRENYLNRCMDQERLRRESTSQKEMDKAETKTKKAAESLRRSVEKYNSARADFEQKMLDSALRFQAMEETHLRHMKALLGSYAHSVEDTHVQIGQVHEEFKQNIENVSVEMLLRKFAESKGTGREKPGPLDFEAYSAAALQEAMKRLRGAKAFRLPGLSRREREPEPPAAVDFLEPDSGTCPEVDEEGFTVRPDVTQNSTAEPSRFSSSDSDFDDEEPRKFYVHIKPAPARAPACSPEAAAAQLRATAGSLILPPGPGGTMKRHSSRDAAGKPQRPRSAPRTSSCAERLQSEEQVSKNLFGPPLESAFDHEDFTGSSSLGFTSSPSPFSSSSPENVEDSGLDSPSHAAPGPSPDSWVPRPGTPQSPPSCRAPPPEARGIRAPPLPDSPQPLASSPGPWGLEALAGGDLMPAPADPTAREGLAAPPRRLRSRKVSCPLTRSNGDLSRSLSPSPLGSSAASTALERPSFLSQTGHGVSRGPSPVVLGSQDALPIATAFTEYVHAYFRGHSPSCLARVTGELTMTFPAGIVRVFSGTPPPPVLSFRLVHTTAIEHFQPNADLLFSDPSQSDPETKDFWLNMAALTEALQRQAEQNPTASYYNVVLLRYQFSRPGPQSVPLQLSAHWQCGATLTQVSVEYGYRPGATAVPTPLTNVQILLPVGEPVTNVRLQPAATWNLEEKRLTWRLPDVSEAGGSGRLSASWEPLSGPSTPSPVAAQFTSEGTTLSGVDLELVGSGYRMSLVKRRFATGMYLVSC
Sequence of UniProt P11413 (P11413 whole entry, looked up): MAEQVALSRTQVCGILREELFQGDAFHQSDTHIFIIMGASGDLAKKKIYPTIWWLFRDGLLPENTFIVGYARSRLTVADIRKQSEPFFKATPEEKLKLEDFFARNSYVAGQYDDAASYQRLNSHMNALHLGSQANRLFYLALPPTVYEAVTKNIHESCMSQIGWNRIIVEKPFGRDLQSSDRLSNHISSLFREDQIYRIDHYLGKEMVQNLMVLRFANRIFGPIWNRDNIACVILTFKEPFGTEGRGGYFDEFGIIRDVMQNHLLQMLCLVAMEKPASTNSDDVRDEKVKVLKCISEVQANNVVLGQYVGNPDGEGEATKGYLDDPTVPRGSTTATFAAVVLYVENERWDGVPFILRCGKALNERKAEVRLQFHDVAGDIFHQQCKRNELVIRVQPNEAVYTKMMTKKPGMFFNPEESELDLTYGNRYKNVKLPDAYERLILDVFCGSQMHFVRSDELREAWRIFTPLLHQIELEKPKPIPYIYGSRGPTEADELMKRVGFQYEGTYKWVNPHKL
Sequence of UniProt P02792 (P02792 whole entry, looked up): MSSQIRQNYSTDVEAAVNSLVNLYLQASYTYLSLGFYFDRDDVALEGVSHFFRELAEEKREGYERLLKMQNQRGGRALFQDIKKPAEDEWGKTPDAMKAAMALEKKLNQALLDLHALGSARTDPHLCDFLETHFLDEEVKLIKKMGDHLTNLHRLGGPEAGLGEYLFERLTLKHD
Sequence of UniProt P23919 (P23919 whole entry, looked up): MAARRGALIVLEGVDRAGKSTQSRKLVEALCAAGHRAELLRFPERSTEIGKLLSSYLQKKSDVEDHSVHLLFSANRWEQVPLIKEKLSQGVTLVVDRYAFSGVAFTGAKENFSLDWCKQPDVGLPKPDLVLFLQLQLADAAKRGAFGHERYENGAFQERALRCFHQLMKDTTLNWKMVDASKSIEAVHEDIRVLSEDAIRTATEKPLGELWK

| Target | log2 fold change [1] | log2 fold change [2] | log2 fold change [3] | log2 fold change [4] | log2 fold change [5] | log2 fold change [6] | log2 fold change [7] | log2 fold change [8] | log2 fold change [9] | log2 fold change [10] |
| --- | --- | --- | --- | --- | --- | --- | --- | --- | --- | --- |
| EIF2B4 (UniProt Q9UI10) | 0.066 | -0.063 | -0.027 | -0.178 | -0.02 | -0.121 | 0.105 | -0.009 | 0.07 | 0.118 |
| FAM118B (UniProt Q9BPY3) | -0.004 | 0.051 | 0.004 | 0.061 | 0.03 | -0.01 | -0.012 | 0.013 | -0.004 | -0.03 |
| EXOC1 (UniProt Q9NV70) | 0.05 | -0.005 | -0.047 | -0.009 | 0.074 | -0.035 | -0.043 | 0.014 | -0.016 | -0.011 |
| ENGASE (UniProt Q8NFI3) | 0.036 | 0 | 0.043 | -0.069 | 0.008 | 0.002 | -0.04 | 0.009 | 0.043 | 0.007 |
| ENO1 isoform 2 (UniProt P06733) | -0.02 | -0.039 | -0.035 | -0.021 | -0.016 | -0.003 | -0.066 | -0.033 | 0.027 | 0.015 |
| EXTL2 (UniProt Q9UBQ6) | -0.02 | -0.037 | 0.072 | 0.103 | -0.443 | 0 | 0.092 | 0.003 | -0.007 | -0.049 |
| GATAD2A isoform 3 (UniProt Q86YP4) | 0.012 | -0.124 | -0.003 | -0.034 | 0.003 | -0.002 | -0.035 | -0.037 | 0.034 | -0.016 |
| FOXJ3 (UniProt Q9UPW0) | 0.018 | 0.085 | -0.015 | -0.001 | 0.014 | 0.032 | -0.01 | -0.035 | -0.013 | -0.025 |
| ENO1, A0A2R8YEM5 | -0.019 | 0.004 | 0.011 | -0.017 | 0.031 | 0.016 | 0.009 | 0 | 0.032 | -0.031 |
| EXOC2 (UniProt Q96KP1) | 0.011 | -0.008 | -0.028 | 0.049 | -0.008 | -0.001 | -0.042 | -0.018 | 0.016 | 0.009 |
| EEF1A1P5 (UniProt Q5VTE0) | 0.014 | -0.054 | 0.023 | 0 | 0.001 | -0.01 | -0.065 | -0.048 | 0.022 | 0.003 |
| EIF2B4 isoform 2 (UniProt Q9UI10) | 0.031 | 0.027 | 0.008 | 0.041 | 0.009 | 0.013 | -0.04 | -0.006 | -0.008 | 0.03 |
| FCHO1 (UniProt O14526) | 0.062 | 0.034 | 0.045 | -0.055 | 0.024 | 0.065 | -0.064 | -0.044 | -0.022 | -0.021 |
| FNTB (UniProt P49356) | -0.03 | -0.038 | 0.011 | 0.013 | -0.034 | -0.005 | -0.02 | 0.028 | -0.022 | -0.006 |
| DYNC1I2 isoform 5 (UniProt Q13409) | -0.005 | 0.001 | -0.001 | 0.009 | 0 | 0.009 | 0.019 | -0.007 | 0.016 | 0.018 |
| FTL (UniProt P02792) | -0.14 | -0.599 | -0.077 | -0.027 | -0.006 | 0.11 | 0.012 | -0.063 | -0.034 | 0.169 |
| FBXO45 (UniProt P0C2W1) | 0.077 | 0.016 | -0.033 | 0.092 | -0.099 | -0.126 | -0.069 | 0.018 | 0.01 | -0.043 |
| EXOC6 (UniProt Q8TAG9) | 0 | -0.045 | -0.062 | -0.058 | -0.044 | 0.005 | -0.043 | 0.018 | 0.008 | 0.013 |
| GALK1 isoform 2 (UniProt P51570) | 0.021 | 0.022 | 0.01 | -0.076 | -0.024 | -0.015 | -0.031 | 0.023 | 0.058 | 0.042 |
| GIGYF2 (UniProt Q6Y7W6) | -0.011 | -0.033 | -0.024 | -0.016 | 0.018 | 0.005 | -0.005 | 0.006 | -0.005 | 0.002 |
| G6PD isoform 2 (UniProt P11413) | 0.034 | 0.05 | 0.024 | 0.016 | 0.018 | -0.001 | -0.002 | 0.006 | 0.011 | 0.001 |
| EIF2D (UniProt P41214) | 0.048 | 0.019 | -0.017 | 0.054 | 0.001 | 0.008 | -0.016 | 0.025 | 0.021 | -0.023 |
| FBLL1 (UniProt A6NHQ2) | -0.003 | -0.015 | -0.008 | 0.059 | 0.075 | -0.031 | -0.031 | 0.021 | 0.022 | -0.004 |
| EPHX2 (UniProt P34913) | -0.024 | 0.133 | 0.156 | 0.036 | -0.023 | -0.014 | 0.014 | 0.077 | -0.002 | -0.014 |
| ETHE1 (UniProt O95571) | -0.046 | -0.01 | 0.039 | 0.021 | 0.034 | -0.007 | 0.012 | -0.046 | -0.013 | -0.044 |
| GFPT1 (UniProt Q06210) | 0.031 | -0.008 | 0.003 | 0.013 | -0.008 | 0.001 | -0.014 | -0.021 | 0.008 | 0.006 |
| ENSA isoform 3 (UniProt O43768) | -0.034 | 0.032 | 0 | -0.013 | -0.047 | -0.459 (active) | 0.013 | 0.006 | 0.006 | -0.004 |
| EEF1AKNMT (UniProt Q8N6R0) | 0.048 | 0.029 | -0.02 | -0.039 | 0.005 | 0 | -0.065 | 0.011 | 0.053 | -0.015 |
| DTYMK (UniProt P23919) | -0.013 | 0.025 | 0.01 | -0.017 | 0.024 | -0.016 | 0.004 | 0.01 | -0.027 | -0.028 |
| EDC3 (UniProt Q96F86) | -0.008 | -0.01 | -0.023 | -0.02 | -0.031 | 0.035 | -0.011 | -0.027 | -0.013 | 0 |

— the supplement of paper PMC10849652
